# Sampled rows, rich in hits. Any-hit rate of the full collection: about 4.2%.
# GDH-TPI counter-1 = GDH-TPI coupling enzyme inhibitors, primary screen, artefact control for M. tuberculosis FBA inhibitor project, biochemical, absorbance, full deck | GDH-TPI coupled enzyme counterscreen, NADH absorbance | inhibition, % at 4.8 µM | AID 588335, 2011 | 360,000 tested, 1.2% active; in the data active = inhibition above about 30%;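 also: 0% = DMSO wells and 100% = wells lacking the enzyme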
# BJeLR viability = MLPCN primary cell-based screen for lethality selective to Ras in HRASV12 cells; BJeLR (HRASV12) viability, CellTiter-Glo ATP luminescence, 48 h; inhibition, % (no concentration beside the values); 300,000 tested, 0.17% active; AID 1554, 2009; in the data active = inhibition above about 50%
# Mtb FBA inh = Mtb FBA enzyme inhibitors, primary screen, biochemical, fluorescence, strain H37Rv; Fructose-bisphosphate aldolase (Mycobacterium tuberculosis (strain ATCC 25618 / H37Rv)), …; purified M. tuberculosis FBA, fluorescence read-out; inhibition, % at 1 µM; 360,000 tested, 2.3% active; AID 588726, 2011;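 also: 0% = vehicle and 100% = reference inhibitor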
# Target sequence (P9WQA3 whole entry, looked up): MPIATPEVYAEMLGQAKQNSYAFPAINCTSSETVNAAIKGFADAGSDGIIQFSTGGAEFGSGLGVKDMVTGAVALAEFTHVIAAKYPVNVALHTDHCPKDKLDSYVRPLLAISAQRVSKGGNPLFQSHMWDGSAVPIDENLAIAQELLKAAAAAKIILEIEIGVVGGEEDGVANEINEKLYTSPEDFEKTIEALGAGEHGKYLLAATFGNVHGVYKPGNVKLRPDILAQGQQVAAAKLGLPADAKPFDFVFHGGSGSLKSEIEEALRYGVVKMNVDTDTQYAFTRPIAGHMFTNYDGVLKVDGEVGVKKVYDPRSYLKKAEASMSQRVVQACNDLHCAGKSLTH
# PrPC surface inh = inhibitors of human cell surface prion protein PrPC, primary screen, cell-based, TR-FRET; 370,000 tested, 0.43% active; inhibition, % at 13.8 µM; TR-FRET read-out; Major prion protein (Homo sapiens), P04156; AID 720596, 2013; in the data active = inhibition above about 24%; also: 0% = median of the test wells and 100% = reference compound wells
# RecA splice inh = Mtb RecA intein splicing inhibitors, primary screen, biochemical, fluorescence, HTS; Protein RecA (Mycobacterium tuberculosis (strain ATCC 25618 / H37Rv)), P9WHJ3; cell-free RecA intein splicing; inhibition, % (concentration not given with the values); 290,000 tested, 0.75% active; in the data active = inhibition above about 30%;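 also: 0% = vehicle wells and 100% = reference inhibitor control wells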
# Mtb FBA confirm = M. tuberculosis aldolase blockers, biochemical, fluorescence, strain H37Rv, confirmation; purified M. tuberculosis FBA, fluorescence read-out; AID 651616, 2012; inhibition, % at 1 µM; 5,600 tested, 78% active; shares compounds with Mtb FBA inh;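 also: 0% = vehicle wells and 100% = reference inhibitor wells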
# GDH-TPI counter-2 = GDH-TPI coupling enzyme inhibitors, artefact control for M. tuberculosis FBA inhibitor project, biochemical, fluorescence, high throughput; AID 652141, 2013; GDH-TPI coupled enzyme counterscreen; inhibition, % at 1 µM; shares compounds with Mtb FBA inh; 5,600 tested, 81% active; in the data active = inhibition above about 10%
# Active calls of the source: *; . = no result shown; + = active, no number. Rule as the data show it, unless noted: active = inhibition above about 27%; inactive = the rest.
SMILES,GDH-TPI counter-1,BJeLR viability,Mtb FBA inh,PrPC surface inh,RecA splice inh,Mtb FBA confirm,GDH-TPI counter-2
Nc1ncnc2c(C3OC(CO)C(O)C3O)scc12 (stereo unspecified),10,.,74*,55*,.,180*,119*
Nc1nc2ccccc2cc1S(=O)(=O)c1ccccc1,-3,-2,51*,-3,0,116*,98*
COc1ccc(-c2noc(-c3ccc4c(c3)OCO4)n2)cc1,-2,-11,-3,3,0,.,.
CCOC(=O)[C@]12CCCCC/C=C\1N(Cc1ccc(OC)cc1)C(=O)[C@H]2CC(=O)NCCCOC,.,.,.,4,.,.,.
CC(C)CNS(=O)(=O)/C=C/c1ccc(F)cc1CNC(=O)OC(C)(C)C,.,.,.,4,.,.,.
Cc1c(OC(C)C(=O)NCCN2CCOCC2)ccc2c3c(c(=O)oc12)CCCC3 (stereo unspecified),2,-1,34*,-8,-1,50*,38*
COc1ccc(-c2cnc(C(N)=O)c(=O)[nH]2)cc1,14,.,65*,0,.,71*,60*
Cc1nc2c(c(C)nn2-c2ccccc2)c(C)c1CCC(=O)Nc1ccc(CN2CCCC2)cc1,8,10,30*,-14,3,66*,49*
COc1cc(N)c(C(=O)c2nccc3cc(OC)c(OC)cc23)cc1OC,9,-1,-3,-2,18,.,.
COc1ccccc1C(=O)NCCCNc1nc2cc(C)cc(C)c2cc1C#N,-4,.,42*,-3,.,+,146*
O=c1cc(C(F)(F)F)[nH]c2ccc(C(F)(F)F)cc12,5,-1,35*,1,1,65*,50*
O=C1c2ccccc2NC(c2ccccc2)N1Cc1ccco1 (stereo unspecified),-9,5,51*,-7,-1,3,1
COCc1cc(N2CCN(C(=O)OC(C)(C)C)C[C@H]2C)ccc1N1CCS(=O)(=O)CC1,.,.,.,2,.,.,.
COc1cccc(NC(=O)NNC(=O)COc2ccc3ccccc3c2)c1,10,11,37*,5,1,+,+
CCOC(=O)c1sc(N)c(C(=O)OC)c1C,6,-4,1,2,2,.,.
Cc1cc2c([nH]c3ccccc32)c(C)n1,0,-3,96*,1,-19,2,-7
O=C(OCC#CCSc1nnc(-c2cccc3ccccc23)o1)c1sccc1Cl,.,.,.,6,.,.,.
CCc1cc(=O)oc2cc(C)cc(OCC(=O)NCCCn3ccnc3)c12,4,10,61*,-8,-2,+,+
COc1ccccc1-c1cc(NC(C)=O)c2ncc(-c3ccc(S(C)(=O)=O)cc3)n2c1,16,.,59*,10,.,71*,62*
COC(=O)[C@]12CCCCC=C1N(Cc1ccc(OC)cc1)C(=O)[C@@H]2CC(=O)N1CCOCC1,.,.,.,8,.,.,.
COc1ccc(Oc2cccc3c2S(=O)(=O)N(C2CC2)C[C@@H](COCc2ccccc2)O3)cc1,.,.,.,7,.,.,.
CCCCNC(=S)Nc1ccc(-c2nc3ccc(C)cc3s2)cc1,21,2,56*,5,-2,-2,-5
CON(C)C(=O)C(C)(C)CC#CCN(CC#Cc1ccccc1)S(=O)(=O)c1ccc(C)cc1,.,.,.,1,.,.,.
c1ccc2c(c1)ncn2-c1ccc(-c2ccnc3ncnn23)cc1,7,4,-2,-27,0,.,.
CCn1cc(C(=O)O)c(=O)c2cc(F)c(N3CCN(C(=S)NC(=O)c4ccccc4Cl)CC3)cc21,11,-1,3,11,1,.,.

# High-throughput results deposited in PubChem by several laboratories.
